Laboratory results as given in PubChem BioAssay (EPA / NIEHS).
Calls of active or inactive are those of the source. The calls were made as follows: active = hit-call score of the fitted dose curve at least 0.9, where 1 is the maximum; inactive = score below 0.9.

What was measured:
[1] = BSK_3C_SRB: Viability Assessment in the BioMAP Diversity Plus: 3C Assay (AID 2283023); settings: primary human endothelial cells (HUVEC);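 also: fitted both ways against DMSO so a hit may be signal rise or drop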
Method in brief: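 Absorbance at 560 nm of sulforhodamine B-stained (0.1%) total protein served as a cytotoxicity readout in human umbilical vein endothelial cells, 24 h after chemical treatment. Signal was fitted bidirectionally relative to DMSO.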

[2] = read-out: Matrix Metallopeptidase 1 (MMP1), MMP1 (gene 4312); experiment: BSK_BE3C_MMP1: BioMAP Diversity Plus: BE3C Assay for Matrix Metallopeptidase 1 (MMP1) Biomarker Activity (AID 2283024); settings: primary human bronchial epithelial cells; actives raise or lower the signal
Method in brief: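 Human bronchial epithelial cells (BE3C system) exposed to compound for 24 h; MMP1 then quantified by ELISA. Activity was fitted in both directions relative to DMSO.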

[3] = BSK_3C_Vis: BioMAP Diversity Plus: 3C Assay for Morphology Visualization (AID 2283025); settings: primary human endothelial cells (HUVEC);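 also: fitted both ways so gain or loss versus DMSO counts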;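 as to AC50: light microscopy image of cell morphology used as background control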
Method in brief: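 Chemicals were added to primary human umbilical vein endothelium, cells were incubated 24 h, and morphology was then visualized by light microscopy. Gain or loss of signal was fitted bidirectionally relative to DMSO.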

[4] = BSK_4H_SRB: Viability Assessment in the BioMAP Diversity Plus: 4H Assay (AID 2283027); settings: primary human endothelial cells (HUVEC);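 also: cells exposed to compound for 24 h before staining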;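 as to AC50: curves fitted both ways versus DMSO so AC50 may be loss or gain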
Method in brief: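 Absorbance at 560 nm of SRB-stained total protein served as the viability read-out in confluent primary human umbilical vein endothelium 24 h after chemical treatment. Curves were fitted bidirectionally against DMSO as negative control.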

[5] = BSK_BE3C_SRB: Viability Assessment in the BioMAP Diversity Plus: BE3C Assay (AID 2283028); settings: primary human bronchial epithelial cells;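 as to AC50: fitted both ways so AC50 may mark signal gain or loss versus DMSO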
Method in brief: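 Cells (human bronchial epithelial, primary) are treated with chemicals, and after 24 h the parallel cultures are fixed in 10% TCA. These are then stained with 0.1% SRB and read at 560 nm. Gain or loss of signal is fitted relative to DMSO.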

[6] = read-out: Thrombomodulin, THBD (gene 7056); experiment: BSK_3C_Thrombomodulin: BioMAP Diversity Plus: 3C Assay for Thrombomodulin Biomarker Activity (AID 2283029); settings: primary human endothelial cells (HUVEC); actives raise or lower the signal
Method in brief: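 Read-out is ELISA of thrombomodulin on human umbilical vein endothelium 24 h after chemical dosing. Gain or loss of signal is scored relative to DMSO. Overt cytotoxicity is checked in parallel cultures by sulforhodamine B staining.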

[7] = read-out: Urokinase-type plasminogen activator receptor (uPAR), PLAUR (gene 5329); experiment: BSK_4H_uPAR: BioMAP Diversity Plus: 4H Assay for Urokinase-type plasminogen activator receptor (uPAR) Biomarker Activity (AID 2283030); settings: primary human endothelial cells (HUVEC); actives raise or lower the signal
Method in brief: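 Cell-surface uPAR ELISA signal, measured 24 h after dosing human umbilical vein endothelial cells, was analyzed with bidirectional fitting relative to DMSO. Parallel SRB staining of total protein tracked overt cytotoxicity.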

[8] = read-out: Vascular endothelial growth factor receptor 2 (Homo sapiens) (UniProt P35968); experiment: BSK_4H_VEGFRII: BioMAP Diversity Plus: 4H Assay for Vascular endothelial growth factor receptor 2 (VEGFR2) Biomarker Activity (AID 2283031); settings: primary human endothelial cells (HUVEC); actives raise or lower the signal;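 as to AC50: cell-surface VEGFR2 protein level quantified by ELISA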
Method in brief: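 ELISA read-out of VEGFRII in primary human umbilical vein endothelium, taken 24 h after chemical treatment. Responses are expressed relative to DMSO, with bidirectional fitting.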

[9] = read-out: Human Leukocyte Antigen - DR isotype (HLADR), HLA-DRA (gene 3122); experiment: BSK_BE3C_HLADR: BioMAP Diversity Plus: BE3C Assay for Human Leukocyte Antigen - DR isotype (HLADR) Biomarker Activity (AID 2283032); settings: primary human bronchial epithelial cells; actives raise or lower the signal
Method in brief: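 ELISA read-out of HLA-DR on human lung bronchial epithelial primary cells, measured 24 h post-dosing. Both increases and decreases were scored relative to DMSO vehicle.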

[10] = read-out: Vascular cell adhesion molecule 1 (VCAM1), VCAM1 (gene 7412); experiment: BSK_4H_VCAM1: BioMAP Diversity Plus: 4H Assay for Vascular cell adhesion molecule 1 (VCAM1) Biomarker Activity (AID 2283033); settings: primary human endothelial cells (HUVEC); actives raise or lower the signal
Method in brief: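 ELISA read-out of VCAM-1 on human umbilical vein endothelium 24 hours after chemical dosing; gain or loss of signal was fitted relative to DMSO, with sulforhodamine B staining of parallel cultures flagging overt cytotoxicity.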

[11] = read-out: Interferon-gamma inducible Protein 10 (IP10), CXCL10 (gene 3627); experiment: BSK_BE3C_IP10: BioMAP Diversity Plus: BE3C Assay for Interferon-gamma inducible Protein 10 (IP10) Biomarker Activity (AID 2283034); settings: primary human bronchial epithelial cells; actives raise or lower the signal
Method in brief: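 Chemical is dosed onto human lung bronchial epithelial primary cells, cultures are incubated 24 h, and IP-10 is then quantified by ELISA. Gain or loss of signal is fitted in both directions relative to DMSO.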

[12] = read-out: Monokine induced gamma interferon (MIG), CXCL9 (gene 4283); experiment: BSK_BE3C_MIG: BioMAP Diversity Plus: BE3C Assay for Monokine induced gamma interferon (MIG) Biomarker Activity (AID 2283035); settings: primary human bronchial epithelial cells; actives raise or lower the signal
Method in brief: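 MIG level was determined by ELISA after 24 h chemical treatment of primary human bronchial epithelial cells. Values were fitted bidirectionally with DMSO as the negative control and activity baseline.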

[13] = read-out: Transforming growth factor beta 1 (TGFb1), TGFB1 (gene 7040); experiment: BSK_BE3C_TGFb1: BioMAP Diversity Plus: BE3C Assay for Transforming growth factor beta 1 (TGFb1) Biomarker Activity (AID 2283036); settings: primary human bronchial epithelial cells; actives raise or lower the signal
Method in brief: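 Primary human lung bronchial epithelial cells; compound exposure 24 h; TGF-b1 by ELISA; bidirectional fit, DMSO baseline. Parallel SRB total-protein staining for cytotoxicity.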

[14] = read-out: Plasminogen activator inhibitor-1 (PAI1), SERPINE1 (gene 5054); experiment: BSK_BE3C_PAI1: BioMAP Diversity Plus: BE3C Assay for Plasminogen activator inhibitor-1 (PAI1) Biomarker Activity (AID 2283037); settings: primary human bronchial epithelial cells; actives raise or lower the signal
Method in brief: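 Primary human lung bronchial epithelial cells; chemical dosing; 24 h; PAI-1 measured by ELISA; bidirectional fit referenced to DMSO as negative control.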

[15] = read-out: urokinase plasminogen activator (uPA), PLAU (gene 5328); experiment: BSK_BE3C_uPA: BioMAP Diversity Plus: BE3C Assay for urokinase plasminogen activator (uPA) Biomarker Activity (AID 2283038); settings: primary human bronchial epithelial cells; actives raise or lower the signal
Method in brief: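 Bronchial epithelial cells (human, primary); chemical 24 h; uPA by ELISA; bidirectional fit vs DMSO. SRB (0.1%, after 10% TCA fixation, 560 nm) in parallel cultures for cytotoxicity.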

[16] = read-out: Urokinase-type plasminogen activator receptor (uPAR), PLAUR (gene 5329); experiment: BSK_BE3C_uPAR: BioMAP Diversity Plus: BE3C Assay for Urokinase-type plasminogen activator receptor (uPAR) Biomarker Activity (AID 2283039); settings: primary human bronchial epithelial cells; actives raise or lower the signal
Method in brief: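 Human bronchial epithelial primary cells; chemical exposure 24 h; uPAR by ELISA; bidirectional fit vs DMSO control.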

[17] = read-out: Interleukin-6 (IL6), IL6 (gene 3569); experiment: BSK_CASM3C_IL6: BioMAP Diversity Plus: CASM3C Assay for Interleukin-6 (IL6) Biomarker Activity for (AID 2283040); settings: primary human coronary artery smooth muscle cells; actives raise or lower the signal
[18] = read-out: Tissue plasminogen activator (tPA), PLAT (gene 5327); experiment: BSK_BE3C_tPA: BioMAP Diversity Plus: BE3C Assay for Tissue plasminogen activator (tPA) Biomarker Activity (AID 2283041); settings: primary human bronchial epithelial cells; actives raise or lower the signal
Method in brief: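 Primary human lung bronchial epithelial cultures receive test chemical; after 24 h, tPA is quantified by ELISA, and gain or loss of signal is fitted bidirectionally relative to DMSO baseline.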

[19] = read-out: Interleukin-8 (IL8), CXCL8 (gene 3576); experiment: BSK_CASM3C_IL8: BioMAP Diversity Plus: CASM3C Assay for Interleukin-8 (IL8) Biomarker Activity (AID 2283042); settings: primary human coronary artery smooth muscle cells; actives raise or lower the signal;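 also: IL-8 protein level quantified by ELISA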

Measured: AC50

O=C(N[C@H]1CN2CCC1CC2)c1cc2ccoc2cn1
inactive: all assays above

Nn1cnnc1
not listed: [9]
inactive: all other assays above

CO/C=C(/C(=O)OC)c1ccccc1COc1cccc(C(F)(F)F)n1
active: [1] 20 µM | [4] 7.84 µM | [10] 4.02 µM | [11] 3.97 µM | [17] 5.93 µM | [19] 3.94 µM
not listed: [9]
inactive: all other assays above

C1CC2OC2CC1C1CO1 (configuration not stated)
not listed: [9]
inactive: all other assays above

CCC(=O)O[C@H]1CC[C@H]2[C@@H]3CCC4=CC(=O)CC[C@]4(C)[C@H]3CC[C@]12C
active: [1] 28.4 µM | [3] 20.7 µM | [4] 33.5 µM | [7] 30.3 µM | [8] 28 µM | [10] 37.4 µM
not listed: [9] | [17]
inactive: all other assays above

CCCCCCOC(=O)c1ccccc1C(=O)OCCCCCC
active: [1] 15.1 µM
not listed: [9]
inactive: all other assays above

CCCCCCCCOC(=O)c1ccccc1C(=O)OCCCCCCCC
active: [7] 3.7 µM
inactive: all other assays above

Clc1ccc(C(Cl)(Cl)Cl)cc1
not listed: [9]
inactive: all other assays above

C[C@]12CCC(=O)C=C1CC[C@@H]1[C@@H]2CC[C@@]2(C)[C@H]1CC[C@]2(C)O
active: [1] 28.3 µM | [2] 9.79 µM
not listed: [9]
inactive: all other assays above

Oc1ccc(C(c2ccc(O)cc2)(C(F)(F)F)C(F)(F)F)cc1
inactive: [8] | [17] | [19]
active: [1] 16.2 µM | [2] 34 µM | [3] 18.7 µM | [4] 28 µM | [5] 37.2 µM | [6] 21.3 µM | [7] 32.5 µM | [9] 20.1 µM | [10] 29.3 µM | [11] 24.1 µM | [12] 37.3 µM | [13] 28.5 µM | [14] 21.4 µM | [15] 38.2 µM | [16] 38.1 µM | [18] 21.8 µM

Clc1ccc(C(c2ccccc2Cl)C(Cl)(Cl)Cl)cc1 (configuration not stated)
active: [1] 16.1 µM | [3] 26.4 µM | [4] 19.5 µM | [7] 21.2 µM | [8] 17.2 µM
not listed: [9] | [10]
inactive: all other assays above

CC(C)(c1ccccc1)c1ccc(O)cc1
active: [1] 30.2 µM | [3] 37.5 µM | [4] 30.5 µM | [5] 32.3 µM | [7] 32 µM | [10] 32.1 µM | [11] 30.5 µM | [12] 32.2 µM | [13] 33.4 µM | [14] 34.1 µM | [18] 29.3 µM
inactive: [2] | [6] | [8] | [15] | [16] | [17] | [19]
